Laboratory results: PubChem BioAssay (NCATS)
Results filed as inconclusive are left out. A call without a number means that no potency is given here. The source made the active and inactive calls. Calls follow the shape of the dose curve; as a rule, active = well fitted inhibition curve with a large enough effect; inconclusive = small, poorly fitted or top-dose-only effect; inactive = flat fitted curve, though single readings scatter.

biological target: Calcium and integrin-binding protein 1 (Homo sapiens) (UniProt Q99828); experiment: Primary qHTS for Identification of Calcium Integrin Binding Protein 1 (CIB1) Competitor (AID 1508620); details: CIB1-GST / FITC-alphaIIb peptide fluorescence polarization; series mostly up to 114 µM;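 also: GST tagged CIB1 binding a fluorescein labelled alphaIIb integrin peptide tracer; top concentration of the series differs between compounds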
Summary of the method: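 Fluorescence polarization competition: CIB1-GST (1 uM final) preincubated with compound 15 min at room temperature, then FITC-labeled alphaIIb peptide (100 nM final) added for another 15 min. Polarization read at Ex 480/Em 540.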

Chain of Calcium and integrin-binding protein 1 (Homo sapiens) (Q99828 whole entry, looked up): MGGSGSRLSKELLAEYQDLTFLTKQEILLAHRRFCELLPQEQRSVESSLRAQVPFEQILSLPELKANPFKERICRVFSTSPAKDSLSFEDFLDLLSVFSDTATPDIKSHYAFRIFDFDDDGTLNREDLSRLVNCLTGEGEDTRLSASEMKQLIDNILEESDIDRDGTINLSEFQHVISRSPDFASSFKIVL

| Compound | Potency |
| --- | --- |
| COc1cccc(CNc2ccc(S(=O)(=O)Nc3cnc4ccccc4c3)cc2)c1O | inactive |
| O=C1Nc2ccccc2/C1=C/c1cccc(C(=O)O)c1 | inactive |
| O=c1c2ccccc2nc2sc(Nc3ccc(F)cc3)nn12 | inactive |
| O=C(Cn1cc(CNC(=O)C2CCCCC2)nn1)Nc1cc(C(F)(F)F)ccc1Cl | inactive |
| N#Cc1cccc(CSc2nc3ncc(Br)cc3[nH]2)c1 | inactive |
| CC(C)(C)OC(=O)N1CCN(c2ccc(NCc3ccoc3-c3ccc(C#N)cc3)cc2)CC1 | inactive |
| Cc1c(P(=S)(c2ccccc2)c2ccccc2)[n+]2ccccc2n1CCCCCc1ccccc1 | inactive |
| CC(=O)Nc1sc2c(c1-c1ccccc1)CCNC2 | inactive |
| Cc1cnc(-c2ccccc2C(C)C)nc1NCc1ccc(C#N)cc1 | inactive |
| Cn1nnnc1Sc1ncnc2scc(-c3ccccc3F)c12 | inactive |
| N#Cc1nc(NCCCO)nc(Nc2ccccc2)n1 | inactive |
| Cc1ccc(NS(=O)(=O)c2cc3c(cc2Br)NC(=O)CO3)cc1C | inactive |
| CN(C)c1ccc(/C=C/C(=O)Nc2cccc([S+](=O)([O-])Nc3ccccc3F)c2)cc1 | inactive |
| O=C1CCc2cc(S(=O)(=O)Nc3cccc(B(O)O)c3)ccc2N1 | inactive |
| CC(C)N1Cc2ccc(Nc3nn4c(=O)c5ccccc5nc4s3)cc2C1 | inactive |
| COc1ccccc1-c1csc(N2CCC(C(N)=O)CC2)n1 | inactive |
| COc1ccc(OC)c(-c2nnc3n2N=C(c2ccc(OC)c(OC)c2)CS3)c1 | inactive |
| Cc1cc(C)nc(NC(=S)N2CCN(c3nccc4ccccc34)CC2)c1 | inactive |
